# Data reported in PubChem BioAssay AID1986 (Sanford-Burnham Center for Chemical Genomics, 2009).
# About 890 (0.31%) of roughly 290,000 compounds were called active. Cut-off read from the data, not from the text of the source: active = inhibition mostly above about 52% (no sharp cut-off); inactive = mostly below about 76%. Many of the other results were omitted from the sample, so actives are more common in it than they were.
# Experiment: cell-free HIV fusion peptide-binding blockers – biochemical, uHTS, fluorescence dequenching, primary screen (AID 1986)
# Conditions: 30 min, stronger effect = higher value
# [1] = measured here: repeat confirmation average inhibition, at 18.6 µM
SMILES,inhibition (at 20 µM),inhibition [1] [%]
COc1ccccc1-c1ccc(/C=C2/C=C(C)OC2=O)o1,48.6% (inactive),
CN1CCN(c2cc(N3CCN(C(=O)c4ccco4)CC3)c3c4c(onc24)-c2ccccc2C3=O)CC1,5.9% (inactive),
Cc1ccc(OCC(=O)N/N=C\c2ccc(C)o2)c(C)c1,0.1% (inactive),
Cc1ccc(C(=O)NCc2ccc3c(c2)OCO3)c(C)c1,0.4% (inactive),
COc1cc(OC)c(OC)cc1CN1CCc2ccccc2C1,1% (inactive),
Cc1ccc2c(C(=O)CN3CCCC(C)C3)c(C)[nH]c2c1 (stereo not given),-0.5% (inactive),
O=C(CN1CCN(c2ccccc2F)CC1)c1c[nH]c2ccc(F)cc12,4% (inactive),
O=C1/C(=C\c2ccco2)SC(=S)N1Cc1ccccc1,66% (inactive),-1.7
O=C(CCCCCCCCC(=O)N/N=C/c1ccco1)N/N=C/c1ccco1,-2.2% (inactive),
CCc1ccc(CN(C(=O)COc2c(C)cccc2C)C2CCS(=O)(=O)C2)cc1 (stereo not given),-0.3% (inactive),
O=C(Nc1ccccc1)OC1C2CCC1C(N1CCCCC1)CC2 (stereo not given),1.6% (inactive),
COc1cc2ccccc2nn1,-0.9% (inactive),
CCOC(=O)/C(C#N)=C\C=C1C=CN(C)C=C1,98.3% (active),52.3
CCOc1cc(CN2CCCC(N3CCc4ccccc4C3)C2)ccc1O (stereo not given),-0.5% (inactive),
Cc1ccc(S(=O)(=O)Nc2nc3ccccc3nc2Nc2cccc(S(=O)(=O)N3CCCC3)c2)cc1,72.4% (active),
Cc1ccc2nc3c(c(Nc4cccc(O)c4)c2c1)CCC3,-1.7% (inactive),
C=Cn1cc[n+](CC(=O)c2ccc(OC)cc2)c1,-0.9% (inactive),
COc1cccc(/C=c2\s/c(=C/C(=O)c3ccc(C)cc3)[nH]c2=O)c1OC,4.7% (inactive),
COc1ccc2c(c1)c(C(=O)N/N=C/c1cccc(Br)c1)c(C)n2C,0.5% (inactive),
COC(=O)CN1C(=S)N(c2ccc(OC)cc2)C(=O)/C1=C/c1ccc(N2CCOCC2)cc1,73.4% (active),
CCCCCCCCn1ccc(=N)cc1,-1.2% (inactive),
COc1ccc(CCNC(=O)Cc2cc(OC)c(OC)cc2Br)cc1OC,1.9% (inactive),

SMILES,inhibition (at 20 µM),inhibition [1] [%]
Oc1c(Br)cc(/C=N/n2c(-c3ccccc3)n[nH]c2=S)cc1Br,64.4% (inactive),15.2
Cc1cc(O)c(C=Nc2ccc(N3CCOCC3)cc2)c(C)c1Cl,80.4% (active),73.9
Clc1ccc(-c2nnc(Sc3nc4ccccc4o3)c3ccccc23)cc1,-0.2% (inactive),
O=C(CCCSc1ccccc1)Nc1nc(-c2ccco2)c(-c2ccco2)s1,58.7% (inactive),2.6
Cc1ccc(CNC(=O)C2CCN(C(=O)c3cccc(Cl)c3)CC2)cc1,1.1% (inactive),
O=C(NCC1CCCO1)Nc1cc(Cl)cc(Cl)c1 (stereo not given),0.7% (inactive),
c1ccc(Oc2ncnc3sccc23)cc1,-1.5% (inactive),
Cc1c(O)c2c3c(cccc3c1O)C(=O)N(c1ccccc1)C2=O,57.9% (active),55.3
COc1ccccc1C(=O)NNC(=O)c1ccc2ccccc2c1,0.5% (inactive),
O=C(O)c1ccc(/C=C/c2nc3sc4c(c3c(=O)[nH]2)CCC4)cc1,33.6% (inactive),
Nc1c(C(=O)NCC2CCCO2)sc2nc3c(c(-c4ccco4)c12)CC/C3=C\c1ccco1 (stereo not given),64.6% (active),
CC(=O)c1cccc(NC(=O)CSc2ccc(-c3ccc4c(c3)OCO4)nn2)c1,0.3% (inactive),
Cc1c(C(=O)N(C)Cc2ccccc2)oc2c(Cl)cccc12,-0.6% (inactive),
N#Cc1c(N)oc(-c2ccco2)c1-c1ccco1,2.6% (inactive),
O=C(O)c1cc(C(=O)O)cc(-c2ccc(/C=c3/sc4nc5ccccc5n4c3=O)o2)c1,63.3% (active),
Cn1cccc1/C=C1\SC(=S)N(NC(=O)c2ccccc2)C1=O,35.3% (inactive),
Cc1ccc(NC(=O)CN2C(=O)S/C(=C\c3ccc(-c4cccc(C(=O)O)c4C)o3)C2=O)cc1,63.2% (active),
CN(C)c1ccc(/C=N/N(CCC#N)C2=NS(=O)(=O)c3ccccc32)cc1,69.3% (active),64.2
CCOC(=O)c1c(-c2ccc(OC)cc2)csc1/N=C/C1=C(O)CCCC1=O,71.6% (active),
COc1cccc(C2C3CN(C)CC=C3C(C#N)=C(N)C2(C#N)C#N)c1OC (stereo not given),149% (inactive),
COCC1CCN(C(=O)c2cc(COc3ccc(C)c(C)c3)on2)C1 (stereo not given),0.9% (inactive),
COc1ccccc1-c1nnc(SCC(=O)N2CCC(C)CC2)o1,-1.2% (inactive),

SMILES,inhibition (at 20 µM),inhibition [1] [%]
Nc1nnc(CC(=O)N/N=C/c2ccc([N+](=O)[O-])cc2)s1,-2.4% (inactive),
Cc1nc(SCc2ccccc2)[nH]c(=O)c1CC(=O)OCC(C)C,0.8% (inactive),
Cc1ccccc1C1=N/C(=C/c2cccs2)C(=O)O1,4.6% (inactive),
O=C(O)C1Nc2c(O)cc(Cl)c([N+](=O)[O-])c2C2C=CCC12 (stereo not given),66.8% (inactive),41
Cc1cccc2c(N=Nc3ccccc3)c(O)[nH]c12,52.7% (active),60.4
O=C(CSc1nnc(C2CCCCC2)o1)Nc1ccccc1Cl,2.8% (inactive),
Cc1cc(/C=C(/C#N)c2nc3ccccc3[nH]2)c(C)n1-c1cc(C(=O)O)cc(C(=O)O)c1,63.6% (inactive),40.2
CC(C)(C)n1nnnc1CN1CCN2CCCC2C1 (stereo not given),1.1% (inactive),
CCOc1ccc2nc(NC(=O)CSc3ccccc3)sc2c1,2.6% (inactive),
O=C(O)c1ccc(-n2ncc3c2/C(=C/c2cccc([N+](=O)[O-])c2)CC3)cc1,66.7% (active),
Cc1cc(-c2ccccc2)nc(SCc2ccc(C(=O)O)o2)n1,1.6% (inactive),
NC1=NC[C@H](CC2CCCCC2)N1CCc1cc(C(F)(F)F)cc(C(F)(F)F)c1,0.6% (inactive),
CC1CCCN(Cc2c(O)ccc3c2O/C(=C\c2ccco2)C3=O)C1 (stereo not given),35.5% (inactive),
CC(C)C1/C(=N/O)CC(c2ccccc2)NC1c1ccccc1 (stereo not given),0% (inactive),
COc1ccccc1-c1nc(S(=O)(=O)c2ccc(Cl)cc2)c(N(C)C)o1,0.1% (inactive),
CN(C)c1ccc(/C=C2\CCCCC2=O)cc1,3.4% (inactive),
O=C1S/C(=C\C=C\c2ccco2)C(=O)N1c1ccccc1,54.9% (inactive),-0.6
Cc1c(N2C(=O)/C(=C\c3ccc(N(C)C)cc3)N(C)C2=S)c(=O)n(-c2ccccc2)n1C,52.4% (active),74.6
NC1=Nc2cccc3cccc1c23,5.1% (inactive),
O=C(CN(Cc1ccc(F)cc1)C(=O)CNS(=O)(=O)c1ccc(F)cc1)NCc1ccco1,1.3% (inactive),
CN1CCN(C(=O)CCN2C(=O)c3ccccc3C2=O)CC1,-0.4% (inactive),
Cc1ccc(/C=C2/SC(=S)N(C3CCCCC3)C2=O)o1,32.1% (inactive),

SMILES,inhibition (at 20 µM),inhibition [1] [%]
Cc1ccccc1N=Cc1cccc(O)c1O,64.9% (active),
O=C(Nc1nnc(CCc2ccccc2)s1)c1ccc(F)cc1,1.8% (inactive),
C/C(C/C(C)=C1/SC(=S)NC1=O)=C1\SC(=S)NC1=O,69.5% (active),
O=C(O)CCCN1C(=O)/C(=C\c2ccccc2OCc2ccccc2)SC1=S,63.8% (inactive),37.2
O=C1Nc2ccccc2Oc2cc([N+](=O)[O-])ccc21,13% (inactive),
N#C/C(=N\Nc1ccc(S(=O)(=O)N2CCc3ccccc32)cc1)C(N)=S,51.3% (active),
COc1cc(/C=C2\C(=N)N3N=C(S(=O)(=O)CC(C)C)SC3=NC2=O)ccc1OC(=O)c1ccco1,70.2% (active),
Cc1cc(C)cc(N(C(C)C(=O)N2CCCC2)S(C)(=O)=O)c1 (stereo not given),2.9% (inactive),
CN(CC(=O)Nc1ccc(C(N)=O)cc1)CC(=O)Nc1ccccc1Br,0.7% (inactive),
COC(=O)c1cc(C(=O)c2ccccc2)n2c(=O)/c(=C\N(C)C)sc12,2.2% (inactive),
COC(=O)c1ccc(COc2ccc(/C=C(\C#N)c3nc4ccccc4[nH]3)cc2OC)o1,4.4% (inactive),
CC12C=CC(=O)C=C1CCC1C3CCC(O)(C(=O)CO)C3(C)CC3OC312 (stereo not given),-0.7% (inactive),
Cc1ccc(-c2onc3ccc(C=O)cc23)cc1,-0.6% (inactive),
CCOc1cc(/C=C2/C(=O)ON=C2C)cc(Br)c1O,57.8% (active),51.8
COC/C=C/C1=CC2=CC(=O)C(C)(OC(=O)CCC(=O)OC)C(=O)C2=CO1 (stereo not given),45% (inactive),
CCOC(=O)N1CCC(N2C(=O)c3ccccc3C2Nc2cc(C)cc(C)c2)CC1 (stereo not given),-0.9% (inactive),
CCCn1c(=O)c2ccccc2n2c(SCN3C(=O)c4ccccc4C3=O)nnc12,0.3% (inactive),
COc1ccc(NC(=O)c2ccsc2NC(C)=O)cc1,-0.1% (inactive),
CN(C(=O)COC(=O)CNC(=O)c1ccccc1Cl)c1ccccc1,-0.3% (inactive),
O=C(/C=C/c1ccccc1)Nc1cccnc1Cl,-1.1% (inactive),
